# Screen size: about 190,000 compounds; about 6,900 (3.6%) were called active. The list comes from a sample in which actives are over-represented; it also holds similar structures and randomly drawn compounds. A number with no mark means an inactive call. Rule as the data show it: active = inhibition above about 50%; inactive = the rest.
# Biological target: Huntingtin (Homo sapiens) (UniProt P42858)
# Experiment: mutant huntingtin-calmodulin interaction inhibitors – biochemical, AlphaScreen, primary screen (AID 1671202);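 also: 0% = both proteins with DMSO and 100% = one protein alone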
# Conditions: AlphaScreen His-mHTT/GST-CaM binding, luminescence; at 15 µM, active compounds read high
# Sequence of Huntingtin (Homo sapiens) (P42858 whole entry, looked up, stated change not applied): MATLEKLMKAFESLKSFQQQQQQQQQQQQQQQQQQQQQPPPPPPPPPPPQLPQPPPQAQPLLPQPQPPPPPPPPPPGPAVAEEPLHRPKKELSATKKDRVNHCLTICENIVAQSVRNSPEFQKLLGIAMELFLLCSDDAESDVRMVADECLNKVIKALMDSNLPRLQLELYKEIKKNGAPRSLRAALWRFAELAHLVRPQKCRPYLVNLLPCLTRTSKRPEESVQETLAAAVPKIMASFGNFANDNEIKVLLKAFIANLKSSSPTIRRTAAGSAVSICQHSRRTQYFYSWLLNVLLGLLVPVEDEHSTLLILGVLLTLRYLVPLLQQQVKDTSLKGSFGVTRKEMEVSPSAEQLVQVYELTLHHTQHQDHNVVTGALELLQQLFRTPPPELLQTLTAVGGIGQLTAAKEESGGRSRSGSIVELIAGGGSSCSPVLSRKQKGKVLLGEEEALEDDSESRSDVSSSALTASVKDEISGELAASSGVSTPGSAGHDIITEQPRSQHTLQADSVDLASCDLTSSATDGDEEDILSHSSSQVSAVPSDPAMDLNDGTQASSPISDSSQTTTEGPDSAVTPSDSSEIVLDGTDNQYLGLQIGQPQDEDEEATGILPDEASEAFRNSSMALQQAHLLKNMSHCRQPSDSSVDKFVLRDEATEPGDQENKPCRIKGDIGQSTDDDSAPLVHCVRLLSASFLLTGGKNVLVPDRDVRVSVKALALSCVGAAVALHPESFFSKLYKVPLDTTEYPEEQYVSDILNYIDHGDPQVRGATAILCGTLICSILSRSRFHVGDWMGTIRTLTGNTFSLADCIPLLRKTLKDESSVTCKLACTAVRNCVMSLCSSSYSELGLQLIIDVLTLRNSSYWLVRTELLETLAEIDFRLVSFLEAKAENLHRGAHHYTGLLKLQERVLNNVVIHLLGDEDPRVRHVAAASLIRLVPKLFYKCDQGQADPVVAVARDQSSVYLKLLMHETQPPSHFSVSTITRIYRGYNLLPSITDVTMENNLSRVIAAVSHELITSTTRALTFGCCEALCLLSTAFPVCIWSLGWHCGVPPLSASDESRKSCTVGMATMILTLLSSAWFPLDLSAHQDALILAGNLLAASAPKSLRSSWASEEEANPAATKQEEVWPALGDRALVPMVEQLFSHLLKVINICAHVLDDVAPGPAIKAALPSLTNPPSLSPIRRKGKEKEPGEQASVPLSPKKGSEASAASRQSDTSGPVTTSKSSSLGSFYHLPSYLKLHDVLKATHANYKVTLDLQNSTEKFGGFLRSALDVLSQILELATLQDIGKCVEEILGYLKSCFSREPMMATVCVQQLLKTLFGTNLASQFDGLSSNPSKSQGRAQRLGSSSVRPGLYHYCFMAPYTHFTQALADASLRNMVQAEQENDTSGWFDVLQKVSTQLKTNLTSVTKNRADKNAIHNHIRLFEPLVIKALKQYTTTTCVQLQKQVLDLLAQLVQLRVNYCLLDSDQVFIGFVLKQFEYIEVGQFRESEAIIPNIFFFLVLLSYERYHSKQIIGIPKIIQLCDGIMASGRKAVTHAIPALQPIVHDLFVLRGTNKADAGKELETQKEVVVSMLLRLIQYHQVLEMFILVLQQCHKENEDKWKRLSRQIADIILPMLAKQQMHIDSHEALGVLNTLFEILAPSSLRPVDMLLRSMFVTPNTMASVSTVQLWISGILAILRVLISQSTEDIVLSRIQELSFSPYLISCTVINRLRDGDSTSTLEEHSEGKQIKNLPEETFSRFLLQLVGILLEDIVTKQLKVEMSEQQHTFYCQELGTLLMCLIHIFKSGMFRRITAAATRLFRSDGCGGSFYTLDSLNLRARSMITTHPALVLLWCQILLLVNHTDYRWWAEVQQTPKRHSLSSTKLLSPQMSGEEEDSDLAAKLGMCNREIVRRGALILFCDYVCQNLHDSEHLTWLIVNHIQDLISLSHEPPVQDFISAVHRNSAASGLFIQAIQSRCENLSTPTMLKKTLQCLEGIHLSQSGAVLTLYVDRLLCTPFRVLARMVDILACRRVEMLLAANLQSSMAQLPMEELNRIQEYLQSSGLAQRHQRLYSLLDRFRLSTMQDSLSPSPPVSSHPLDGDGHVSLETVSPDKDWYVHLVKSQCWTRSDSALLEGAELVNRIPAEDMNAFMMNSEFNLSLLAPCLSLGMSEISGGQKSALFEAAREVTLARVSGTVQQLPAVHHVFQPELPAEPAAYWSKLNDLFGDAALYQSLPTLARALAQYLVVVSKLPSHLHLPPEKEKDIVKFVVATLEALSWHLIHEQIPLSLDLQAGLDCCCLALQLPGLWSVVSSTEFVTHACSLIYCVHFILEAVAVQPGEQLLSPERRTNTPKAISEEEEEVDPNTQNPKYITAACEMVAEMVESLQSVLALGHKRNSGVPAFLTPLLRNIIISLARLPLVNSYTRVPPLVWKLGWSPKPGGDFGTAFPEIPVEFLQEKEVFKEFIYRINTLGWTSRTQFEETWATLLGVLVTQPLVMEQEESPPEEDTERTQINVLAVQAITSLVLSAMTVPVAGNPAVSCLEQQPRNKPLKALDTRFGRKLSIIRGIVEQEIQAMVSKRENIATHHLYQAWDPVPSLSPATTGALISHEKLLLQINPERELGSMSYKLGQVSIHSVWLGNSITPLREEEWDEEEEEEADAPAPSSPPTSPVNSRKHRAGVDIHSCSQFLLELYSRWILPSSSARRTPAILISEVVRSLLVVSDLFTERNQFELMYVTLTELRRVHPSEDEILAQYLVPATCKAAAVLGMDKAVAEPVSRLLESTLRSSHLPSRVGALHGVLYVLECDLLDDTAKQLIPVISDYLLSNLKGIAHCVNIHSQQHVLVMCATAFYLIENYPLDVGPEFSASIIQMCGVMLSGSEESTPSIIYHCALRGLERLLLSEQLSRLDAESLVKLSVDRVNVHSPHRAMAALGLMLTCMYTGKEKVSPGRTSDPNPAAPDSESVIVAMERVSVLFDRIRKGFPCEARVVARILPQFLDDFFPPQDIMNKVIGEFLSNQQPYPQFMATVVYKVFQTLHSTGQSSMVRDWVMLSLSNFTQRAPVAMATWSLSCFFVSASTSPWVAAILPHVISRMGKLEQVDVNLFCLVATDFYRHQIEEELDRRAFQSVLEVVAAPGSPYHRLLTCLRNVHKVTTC
row,Structure (SMILES),inhibition
1,CC(C)=CC(=O)CC(C)(O)c1ccccc1 (stereo not given),1.5%
2,COc1ccc2cc(-c3nnc(NC4CCCCC4)s3)c(=O)oc2c1,-11%
3,CCC(=O)NCc1nc2c(n1CC)CN(S(=O)(=O)Cc1ccc(Cl)cc1)CC2,0.5%
4,COc1ccccc1-n1c(C)nc2cc(C(=O)NCc3cccnc3)ccc21,0%
5,COc1ccc(-c2nc(COc3cc(C)ccc3F)no2)cc1,-32.4%
6,COc1ccc(CC(=O)NC(c2ccccc2)c2ccccc2)cc1OC,53.3% (active)
7,CCC(C)NC(=O)c1cc2nc(-c3ccc(Cl)cc3)cc(C(F)(F)F)n2n1 (stereo not given),-6%
8,c1ccc2c(c1)CC1(CCCCC1)N=C2N1CCOCC1,-5.33%
9,CC(C)(C)C(=O)N1CCCC2(C1)Nc1ccccc1NC2=NCc1ccccc1 (stereo not given),100% (active)
10,O=C(COc1ccccc1)Nc1nc2ccccc2s1,-8.3%
11,N#Cc1nc(-c2ccco2)oc1N1CCN(C(=O)c2ccccc2F)CC1,-5.8%
12,N#Cc1c(N=Cc2ccc(Br)cc2)sc2c1CCC2,23%
13,COc1cc(OC)c(OC)cc1/C=C1N=C(/C=C/c2ccccc2)OC/1=O,-2%
14,Cc1cc(C(=O)N2CCC(CCOc3ccc(F)cc3)CC2)no1,-3.47%
15,Cn1nc(-c2nnc(-c3ccccc3Cl)o2)c2c1CCN(C(=O)CCc1ccccc1)C2,76.5% (active)
16,O=C1NC(=O)/C(=C\c2ccc(-c3cccc(Cl)c3)o2)S1,58% (active)
17,COc1cc(NC(=O)C2CN(C(=O)c3ccncc3)CC23CCCCC3)cc(OC)c1 (stereo not given),87.6% (active)
18,COc1ccc(C2=NN3COc4ccc(Br)cc4C3C2)cc1 (stereo not given),34%
19,CCNc1nccc(N2CCC(CC(=O)NCc3cccc(Cl)c3)CC2)n1,7.56%
20,COCCCNC(=O)C1CCN(c2nnc(-c3ccccc3)o2)CC1,2.64%

row,Structure (SMILES),inhibition
1,O=[N+]([O-])c1ccc(CN2CC(N3CC=CC3)CS2(=O)=O)cc1 (stereo not given),-3%
2,CCN1CCC2(CC1)N=C(c1ccccc1O)CC(c1ccc(C)cc1)N2 (stereo not given),51.5% (active)
3,Cc1cccc(C(=O)N2CCCN(C(=O)c3cccc(C)c3)CC2)c1,-1.9%
4,O=C1CCC[C@@H]2C[C@@]3(C[C@@H]4CCN1[C@H]24)Nc1ccccc1NC3=NCc1ccccc1,11.5%
5,O=C1OC(c2ccco2)=N/C1=C/c1ccc2c(c1)OCO2,29%
6,C=CCNCCCOc1ccc(Br)cc1C,0.1%
7,N=C1S/C(=C\c2ccc(N3CCOCC3)cc2)C(=O)N1c1ccccc1Cl,39%
8,Cc1cccc(OCC(O)CNC2CCCC2)c1 (stereo not given),-1.4%
9,CCCC(=O)N1CCN(c2nc3c(s2)c(C)nn3-c2ccc(F)cc2)CC1,0.3%
10,CC(C)Oc1ccc(C(=O)N2CCN(Cc3nc(-c4ccco4)cs3)CC2)cc1,9.1%
11,COc1ccc(C=C2Oc3cc(OC(=O)c4ccc5c(c4)OCO5)ccc3C2=O)c(OC)c1OC,3.6%
12,O=C1CCN(Cc2ccccc2)CCN1[C@H](CSc1ccccc1)c1ccccc1,98.8% (active)
13,COc1ccc(Cl)cc1C(=O)N1CCN(c2cccc(Cl)c2)CC1,-0.4%
14,CN(C)C(=O)c1cc2c(s1)CCC(C(=O)Nc1ccc(F)cc1F)C2 (stereo not given),3.95%
15,O=C(Cc1c(C(=O)O)[nH]c2ccc(Cl)cc12)Nc1cccc(Cl)c1,14%
16,CCN(CC)CCNC(=O)c1cn(C2CCCCC2)c(=O)c2c1c1ccccc1n2C,6%
17,O=C1CN(C(=O)c2ccccc2F)C(c2ccc(F)cc2)c2cc(F)ccc2N1 (stereo not given),-4%
18,O=C1C2CC=CCC2C(=O)N1c1ccc(F)c([N+](=O)[O-])c1 (stereo not given),-1%
19,COCCNC(=O)C1Cc2ccccc2N2CCN(c3ccccc3)CC12 (stereo not given),11.4%
20,Cc1cccc(-n2nc3c(c2NC(=O)c2c(F)cccc2F)CSC3)c1C,5%

row,Structure (SMILES),inhibition
1,COc1ccc(-c2cn3ccn(-c4ccc(F)c(Cl)c4)c(=O)c3n2)cc1OC,-2.4%
2,CCOc1ccc(S(=O)(=O)Nc2ccccc2F)c2cccnc12,4%
3,Cc1csc(-c2ccc(CNC(=O)c3ccnn3C)cc2)n1,-3.6%
4,CCN(Cc1ccccc1)C(=O)c1sc2ccccc2c1Cl,-67.9%
5,CN(C)CCCn1c(-c2ccc(Cl)cc2)csc1=Nc1ccccc1,89% (active)
6,C=CCN(CC=C)S(=O)(=O)c1ccc(C(=O)Nc2nnc(-c3ccc(F)cc3)o2)cc1,6%
7,O=S(=O)(c1ccc(Cl)cc1)N1CCSC1c1ccccc1Cl (stereo not given),-18%
8,Cc1ccc(NC(=O)CN2C(=O)C(c3ccc(Cl)cc3)=NC2(C)C)cc1,-11.7%
9,O=[N+]([O-])c1cc(S(=O)(=O)CCCN2CCOCC2)ccc1F,97% (active)
10,CCc1cccc(NC(=O)N2CCc3c(nc4cc(-c5ccc(OC)cc5)[nH]n4c3=O)C2)c1,26.8%
11,O=C(Nc1ccccc1-c1nc2ccccc2[nH]1)c1ccccc1Cl,45.7%
12,Cc1cccc(NC(=O)c2ccc(F)c(S(=O)(=O)N3CCc4ccccc43)c2)c1,-8%
13,O=C(NCc1cccc(F)c1)c1cc2n(n1)CCCN(Cc1ccc(Cl)cc1)C2=O,16.8%
14,O=C(Nc1cccc(Cl)c1)C1CCCN(c2nccnc2Oc2ccccc2)C1 (stereo not given),-9.65%
15,Cc1cc2c(N3CCC(C(=O)Nc4cccc(C(F)(F)F)c4)CC3)nccc2s1,80.9% (active)
16,Cc1cc(C)cc(C(=O)N2CCC(COc3ccccc3C(=O)NC3CC3)CC2)c1,9.35%
17,Cc1cccc(-c2nc(CN3CCN(C(=O)C4CC4)CC3)no2)c1,4.1%
18,CC(C)NC(=O)N1CCCC(c2cccc(C(=O)NCc3ccc(Cl)cc3)c2)C1 (stereo not given),2.21%
19,Cc1ccc(N2CC(c3nnc(NC(=O)CCc4ccccc4)o3)CC2=O)cc1 (stereo not given),0.32%
20,Cn1nc(C(=O)NCc2ccccc2)c2c1CCN(C(=O)c1cccc(F)c1)C2,64.8% (active)
